According to PubChem BioAssay:
A number with no mark means an inactive call. A call without a number means that no potency is given here. For some assays here: Potency and affinity values are given separately. Activity calls are given as the source filed them. Unless noted, no rule for the calls is given here.

Experiments:
[1] = antimalarial activity against Dd2 strain (AID 2302;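 active = growth inhibition above 50% at the single 2 µM test dose, taken to imply half-maximal potency below 2 µM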); conditions: P. falciparum Dd2 in RBCs, LDH growth readout, 72 h; at 2 µM; stronger effect = higher value
[2] = HepG2 cytotoxicity, primary screen, cytotoxicity control for P. falciparum antimalarial project, cell-based, ATP luminescence (AID 2303;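 active = inhibition above 50%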); conditions: HepG2 viability, 24-48 h, at 10 µM, stronger effect = higher value
[3] = target: L-lactate dehydrogenase (Plasmodium falciparum (isolate CDC / Honduras)) (UniProt Q27743); experiment: PfLDH activity inhibition – cell lysate, 3D7 strain, counter-screen for P. falciparum growth inhibition project (AID 2304); conditions: P. falciparum 3D7 crude extract, LDH APAD/NBT absorbance; at 2 µM; stronger effect = higher value
Chain of L-lactate dehydrogenase (Plasmodium falciparum (isolate CDC / Honduras)) (Q27743 whole entry, looked up): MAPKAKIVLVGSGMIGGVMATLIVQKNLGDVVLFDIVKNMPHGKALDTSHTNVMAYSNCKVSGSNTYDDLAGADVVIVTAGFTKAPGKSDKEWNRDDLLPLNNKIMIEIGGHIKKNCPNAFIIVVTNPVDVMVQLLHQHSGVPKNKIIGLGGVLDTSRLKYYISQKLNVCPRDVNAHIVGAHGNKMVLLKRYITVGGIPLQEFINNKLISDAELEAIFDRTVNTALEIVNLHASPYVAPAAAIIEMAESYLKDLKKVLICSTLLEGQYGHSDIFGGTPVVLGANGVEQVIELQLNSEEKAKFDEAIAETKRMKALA

[4] = inhibition of 3D7 malaria parasite growth – strain 3D7 (AID 2306); conditions: P. falciparum 3D7 erythrocytic growth, LDH absorbance, 72 h; at 2 µM; stronger effect = higher value
[5] = target: Calcium-dependent protein kinase 1 (Plasmodium falciparum (isolate 3D7)) (UniProt P62344); experiment: PfCDPK1 kinase inhibitors, biochemical, TCAMS library (AID 1159585; cut-off not given, nearly all actives have IC50 up to about 0.98 µM;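 also: inhibitors leave more ATP so luminescence rises with inhibition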); conditions: recombinant PfCDPK1, Kinase-Glo ATP depletion luminescence
Chain of Calcium-dependent protein kinase 1 (Plasmodium falciparum (isolate 3D7)) (P62344 whole entry, looked up): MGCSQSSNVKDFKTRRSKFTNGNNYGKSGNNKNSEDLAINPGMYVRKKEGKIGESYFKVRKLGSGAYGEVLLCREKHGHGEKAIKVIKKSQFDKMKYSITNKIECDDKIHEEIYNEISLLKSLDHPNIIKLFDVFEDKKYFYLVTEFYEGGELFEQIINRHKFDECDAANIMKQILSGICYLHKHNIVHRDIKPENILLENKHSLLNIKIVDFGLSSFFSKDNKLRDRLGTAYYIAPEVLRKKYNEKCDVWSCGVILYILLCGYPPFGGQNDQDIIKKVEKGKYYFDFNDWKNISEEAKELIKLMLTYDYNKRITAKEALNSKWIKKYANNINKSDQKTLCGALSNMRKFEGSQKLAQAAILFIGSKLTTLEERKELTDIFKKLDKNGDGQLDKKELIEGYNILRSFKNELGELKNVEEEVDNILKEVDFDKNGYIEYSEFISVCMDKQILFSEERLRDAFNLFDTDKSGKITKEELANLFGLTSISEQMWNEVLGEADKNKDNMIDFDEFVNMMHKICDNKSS

[6] = target: Plasmodium falciparum protein kinase 6 (PK6, PF3D7_1337100) (UniProt Q8IDW1); experiment: PfPK6 kinase inhibitors, biochemical, TCAMS library (AID 1159586); conditions: recombinant PfPK6, Kinase-Glo ATP depletion luminescence
Chain of Plasmodium falciparum protein kinase 6 (PK6, PF3D7_1337100) (Q8IDW1 1-305): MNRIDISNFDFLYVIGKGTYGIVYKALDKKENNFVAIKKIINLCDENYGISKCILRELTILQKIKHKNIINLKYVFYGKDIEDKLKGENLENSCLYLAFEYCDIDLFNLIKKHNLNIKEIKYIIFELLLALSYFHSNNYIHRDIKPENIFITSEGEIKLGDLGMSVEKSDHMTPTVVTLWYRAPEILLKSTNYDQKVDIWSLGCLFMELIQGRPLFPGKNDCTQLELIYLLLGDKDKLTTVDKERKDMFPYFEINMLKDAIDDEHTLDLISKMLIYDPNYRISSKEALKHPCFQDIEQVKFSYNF

[7] = target: Protein kinase 7 (PK7), Plasmodium falciparum 3D7 (PF3D7_0213400) (UniProt Q7YTF7); experiment: inhibition of Plasmodium PK7 catalytic activity – biochemical, TCAMS antimalarial set, Kinase-Glo luminescence (AID 1159587); conditions: recombinant PfPK7, Kinase-Glo ATP depletion luminescence
Chain of Protein kinase 7 (PK7), Plasmodium falciparum 3D7 (PF3D7_0213400) (Q7YTF7 1-343): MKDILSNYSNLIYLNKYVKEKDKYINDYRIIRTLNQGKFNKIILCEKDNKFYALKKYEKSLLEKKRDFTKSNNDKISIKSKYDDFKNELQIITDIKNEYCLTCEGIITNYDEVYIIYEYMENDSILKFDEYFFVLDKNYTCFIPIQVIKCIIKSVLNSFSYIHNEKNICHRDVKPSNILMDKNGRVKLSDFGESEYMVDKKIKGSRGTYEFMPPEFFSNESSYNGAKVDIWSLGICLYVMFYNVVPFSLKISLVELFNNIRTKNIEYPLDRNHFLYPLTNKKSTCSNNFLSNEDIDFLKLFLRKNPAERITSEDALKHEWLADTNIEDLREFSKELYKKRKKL

[8] = target: Calcium-dependent protein kinase 4 (Plasmodium falciparum (isolate 3D7)) (UniProt Q8IBS5); experiment: PfCDPK4 kinase inhibitors, biochemical, TCAMS library (AID 1159588; cut-off not given, nearly all actives have IC50 up to about 0.91 µM); conditions: recombinant PfCDPK4, Kinase-Glo ATP depletion luminescence
Chain of Calcium-dependent protein kinase 4 (Plasmodium falciparum (isolate 3D7)) (Q8IBS5 whole entry, looked up): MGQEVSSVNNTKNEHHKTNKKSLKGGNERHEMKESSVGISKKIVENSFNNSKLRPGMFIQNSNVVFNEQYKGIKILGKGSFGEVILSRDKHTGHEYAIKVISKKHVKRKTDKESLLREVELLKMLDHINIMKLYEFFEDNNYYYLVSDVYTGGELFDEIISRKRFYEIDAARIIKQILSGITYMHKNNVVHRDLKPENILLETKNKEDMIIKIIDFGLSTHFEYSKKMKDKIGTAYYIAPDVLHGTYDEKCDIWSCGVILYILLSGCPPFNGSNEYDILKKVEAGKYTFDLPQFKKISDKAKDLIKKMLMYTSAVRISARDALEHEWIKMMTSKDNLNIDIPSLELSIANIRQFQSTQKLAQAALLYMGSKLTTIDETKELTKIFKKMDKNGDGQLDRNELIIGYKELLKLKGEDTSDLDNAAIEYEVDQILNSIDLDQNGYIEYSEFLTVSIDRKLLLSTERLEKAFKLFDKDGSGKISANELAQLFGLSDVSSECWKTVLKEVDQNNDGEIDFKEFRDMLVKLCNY

Row | Compound | growth inhibition [1] | inhibition [2] | inhibition [3] [%] | growth inhibition [4] | outcome [5] | outcome [6] | outcome [7] | outcome [8]
1 | CCNc1cc(C(=O)N[C@@H](Cc2ccccc2)[C@H](O)CNCCc2cccc(C(F)(F)F)c2)cc(N2CCCC2=O)c1 | 93% (active) | 7% | 1 | 96% (active) | inactive | inactive | inactive | inactive
2 | O=C(CCc1cccc(O)c1)NCC(NCCCNc1cc(=O)c2ccccc2[nH]1)c1cc(Br)cc(Br)c1 (stereo not given) | 37% | -6% | -4 | 86% (active) | inactive | inactive | inactive | inactive
3 | Cc1cccc(NC(=O)Nc2cccc(-c3ccc(-c4nc5ccc(C(F)(F)F)cc5[nH]4)cc3)c2)c1 | 94% (active) | 44% | -1 | 101% (active) | inactive | inactive | inactive | inactive
4 | O=C(NC1CCCC1)c1ccc(N2CCC(NCc3cc4cc(Cl)ccc4[nH]3)CC2)cc1 | -10% | 21% | -2 | 91% (active) | inactive | inactive | inactive | inactive
5 | CN(C)CCCOc1ccc(CNCc2cccc(Oc3ccc(Cl)cc3)c2)cc1 | 30% | 52% (active) | 0 | 100% (active) | inactive | inactive | inactive | inactive
6 | CCCc1ccc(NC(=O)c2cccc(CN3CCCN(Cc4cccc(C#N)c4)CC3)c2)cc1 | 0% | 20% | -4 | 85% (active) | inactive | inactive | inactive | inactive
7 | O=C(N[C@@H](CC1CCCCC1)C(=O)NCc1cccc2ccccc12)c1ccc(O)c(-c2ccc(Cl)c(Cl)c2)c1 | 99% (active) | -9% | 2 | 97% (active) | inactive | inactive | inactive | inactive
8 | NCC1CCCN1Cc1cccc(-c2cccc(-c3nc4ccc(F)cc4[nH]3)c2)c1 (stereo not given) | 65% (active) | 10% | 5 | 101% (active) | inactive | inactive | inactive | inactive
9 | COC(=O)c1cccc(CNCc2ccc(-c3ccc(-c4nc5c(C)cccc5[nH]4)cc3)cc2)c1 | 86% (active) | 17% | 3 | 102% (active) | inactive | inactive | inactive | inactive
10 | Cc1c(CNCCCNc2cc(=O)c3ccccc3[nH]2)sc(C(F)=C(F)F)c1Br | 18% | 7% | -2 | 94% (active) | inactive | inactive | inactive | inactive
11 | CC(C)C[C@@H]1C(=O)N[C@H](C2Cc3ccccc3C2)C(=O)N1[C@@H](C(=O)O)c1ccc(F)cc1F | -2% | 10% | -1 | 98% (active) | inactive | inactive | inactive | inactive
12 | O=C(Nc1ccc(-c2csc3nccn23)cc1)c1ccc(Cl)cc1 | 50% (active) | 54% (active) | -5 | 100% (active) | inactive | inactive | inactive | inactive
13 | CCn1c2ccccc2c2cc(C=NNc3cc(C)nc4ccccc34)ccc21 | 97% (active) | 19% | -2 | 102% (active) | inactive | inactive | inactive | inactive
14 | Cc1ccc2nc(-c3ccccc3)cc(NN=Cc3cccnc3)c2c1 | 39% | 12% | 1 | 99% (active) | inactive | inactive | inactive | inactive
15 | COc1ccccc1CCN1CCC(CN(C)Cc2ccc(O)c(Cl)c2)CC1 | 52% (active) | 19% | -3 | 101% (active) | inactive | inactive | inactive | inactive
16 | Cc1[nH]c(C)c(-c2ccc(Oc3ccc(F)cc3)cc2)c(=O)c1Cl | 98% (active) | 14% | 4 | 99% (active) | inactive | inactive | inactive | inactive
17 | C=CCn1c(Sc2ccc(C#N)c([N+](=O)[O-])c2)nnc1-c1ccc(OC)cc1 | 74% (active) | -5% | 0 | 96% (active) | inactive | inactive | inactive | inactive
18 | CC(C)CCNCc1ccc(OCc2cccc(COc3ccc(CNCCC(C)C)cc3I)c2)c(I)c1 | 49% | 99% (active) | 2 | 91% (active) | inactive | inactive | inactive | inactive
19 | CCN1CCN(c2cc(C)c3cc(NC(=O)c4cccc(OC)c4)ccc3n2)CC1 | 15% | 5% | 3 | 99% (active) | inactive | inactive | inactive | inactive
20 | Cc1ccc(Nc2ccnc(Nc3ccc(F)c(Cl)c3)n2)cc1O | 52% (active) | 9% | -4 | 101% (active) | inactive | inactive | inactive | inactive

Row | Compound | growth inhibition [1] | inhibition [2] | inhibition [3] [%] | growth inhibition [4] | outcome [5] | outcome [6] | outcome [7] | outcome [8]
21 | COc1ccc2nccc([C@@H](O)CN3CCC(NCc4ccc5sc(=O)[nH]c5c4)CC3)c2c1 | -3% | 1% | -3 | 98% (active) | inactive | inactive | inactive | inactive
22 | Cc1cc(N[C@@H](Cc2ccccc2)C(=O)NCCOc2ccccc2)nc(NCc2ccccc2C)n1 | 80% (active) | 32% | -3 | 100% (active) | inactive | inactive | inactive | inactive
23 | N#Cc1ccc(CN2CCC(Oc3ccc(NC(=O)c4cccs4)cc3Cl)C2)cc1 (stereo not given) | 95% (active) | 31% | -2 | 96% (active) | inactive | inactive | inactive | inactive
24 | Nc1cc(C=Cc2ccc([N+](=O)[O-])o2)nc2ccccc12 | 81% (active) | 100% (active) | 4 | 93% (active) | inactive | inactive | inactive | inactive
25 | O=C(NCCc1ccccc1)N(Cc1ccccc1-c1ccc(CNC2CCCC2)cc1)C1CCN(Cc2ccccc2)CC1 | 95% (active) | 96% (active) | 1 | 96% (active) | inactive | inactive | inactive | inactive
26 | COc1ccc(Nc2nc(NC3CCN(Cc4ccccc4)CC3)cc(-c3ccncc3)n2)cc1 | 40% | 26% | 0 | 88% (active) | inactive | inactive | inactive | inactive
27 | CN1CCN(C(C(=O)NCc2cc(Cl)cc(Cl)c2)c2ccc(NC(=O)Nc3ccccc3)cc2)CC1 (stereo not given) | 43% | 23% | -5 | 98% (active) | inactive | inactive | inactive | inactive
28 | CN1CCN(CCCCCNc2c3ccccc3nc3ccccc23)CC1 | -8% | 57% (active) | 5 | 99% (active) | inactive | inactive | inactive | inactive
29 | COc1ccc(CN2CCC(N3CCc4cc(NC(=O)c5cc(C)on5)ccc43)C2)cc1Cl (stereo not given) | 91% (active) | 15% | 2 | 94% (active) | inactive | inactive | inactive | inactive
30 | CCCNC(=O)C1Cc2cc(OC)c(OC)cc2C2(N1)C(=O)N(Cc1cccc(OC)c1)c1ccccc12 (stereo not given) | 63% (active) | 11% | 3 | 91% (active) | inactive | inactive | inactive | inactive
31 | COc1ccc(NC(=O)N2CCc3ccc(OCCN(C(C)C)C(C)C)cc32)cc1C(F)(F)F | 6% | -1% | -2 | 90% (active) | inactive | inactive | inactive | inactive
32 | Cc1csc2nc(-c3ccccn3)nc(Nc3ccncn3)c12 | 85% (active) | 47% | -3 | 97% (active) | inactive | inactive | inactive | inactive
33 | Cc1ccccc1C1CCN(C2CCC(NC(=O)/C=C/c3cccc(Cl)c3F)CC2)CC1 (stereo not given) | 37% | 87% (active) | 4 | 101% (active) | inactive | inactive | inactive | inactive
34 | CCN(CC)CCNc1ccnc2ccc3ccccc3c12 | 67% (active) | 5% | 6 | 100% (active) | inactive | inactive | inactive | inactive
35 | Cc1cccc2[nH]c(-c3cccc(-c4cccc(NC(=O)Nc5cccc(C#N)c5)c4)c3)nc12 | 99% (active) | 22% | 6 | 101% (active) | inactive | inactive | inactive | inactive
36 | O=C1CCCC1Sc1nc2ccccc2c(=O)n1-c1ccc(Cl)c(Cl)c1 (stereo not given) | 42% | 10% | 0 | 97% (active) | inactive | inactive | inactive | inactive
37 | Cc1onc(-c2ccccc2)c1-c1nc(NC2CCCC(C)C2)no1 (stereo not given) | 46% | 22% | -3 | 101% (active) | inactive | inactive | inactive | inactive
38 | CC(C)(C)CCOC(=O)N1CCc2c(cc(O)c(O)c2Cl)C(c2ccc(O)cc2)C1 (stereo not given) | 95% (active) | 2% | -2 | 97% (active) | inactive | inactive | inactive | inactive
39 | C[C@H](NC(=O)C1CCCC1)C(=O)Nc1ccc(-c2ccc(-c3nc4ccc(C(F)(F)F)cc4[nH]3)cc2)cc1 | 70% (active) | 34% | -4 | 99% (active) | inactive | inactive | inactive | inactive
40 | Cc1cc(CNCCCCCCCNCc2ccc(Cl)cc2)ccc1O | 0% | 13% | -4 | 97% (active) | inactive | inactive | inactive | inactive
